MPTP inh – permeability transition pore inhibition. AID 602449. isolated mouse mitochondria, Ca2+ swelling absorbance, 30 min. inhibition, % at 10 µM. 1.4% of 360,000 active;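 active means inhibition of 50% or more, scaled per plate between neutral and stimulator controls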
NadD block – blocks S. aureus nicotinate mononucleotide adenylyltransferase | 0.78% of 360,000 active | AID 602399 | purified NadD enzyme, colorimetric absorbance read-out | inhibition, % at 20 µM; in the data active means inhibition above about 26%
aDG glyco act – alpha-DG glycosylation activation; Pro5-aDG cells, alpha-DG glycosylation AlphaScreen (IIH6); 0% Pro5, 100% B10-LARGE cell signal; activation, % at 10 µM; 0.22% of 360,000 active;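 active means activation of at least 8% versus controls, or a plate z-score of at least 8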;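 further: Pro5 are CHO cells carrying HIG-tagged alpha-DG that lacks glycosylation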
TAG inh – reduces triacylglycerol accumulation in H9c2 cells; Nile Red lipid (TAG) fluorescence; cells loaded with 200 µM oleic acid; inhibition, % at 12.5 µM; 0.66% of 230,000 active;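 active means pattern-corrected inhibition of lipid staining of at least 50% with the nuclear-stain viability signal not falling by more than 50%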
Rh123 counter – mitochondrial membrane potential, counter-screen; inhibition, % at 10 µM; AID 624504; shares compounds with MPTP inh; 78% of 5,000 active; isolated mitochondria, Rhodamine 123 fluorescence; in the data active means inhibition above about 22%
MPTP abs DR – MPTP inhibition, dose response swelling confirmation; IC50, µM; isolated mitochondria swelling, absorbance; shares compounds with MPTP inh; 58% of 780 active; AID 651561; in the data active means IC50 below about 20 µM
MPTP cs DR – MPTP inhibitor counter-screen activity, dose response; shares compounds with MPTP inh; isolated mitochondria counterscreen, fluorescence read-out; IC50, µM; 49% of 780 active; AID 651564; in the data active means IC50 below about 80 µM
Each line names hits and unclear results; the compound was inactive in the other large screens (follow-up assays come after a bar, where shown). Rows were chosen to be rich in hits. Some 2.7% of all compounds tested hit in one or more screens of this group.

O=C(Nc1ccc(Oc2ccccc2)cc1)c1cnc2n(c1=O)CCS2	MPTP inh 92 | Rh123 counter 61
O=C(NNc1ccccc1Br)C(=O)n1ccc2ccccc21	MPTP inh 57 (no result: TAG inh) | Rh123 counter 57
COc1ccc(-c2noc(CCCCC(=O)N3CCN(c4cc(C)ccc4C)CC3)n2)cc1	MPTP inh 97 | Rh123 counter 104
CCOC(=O)C1(CCOc2ccccc2)CCN(Cc2ccc(OC)cc2)CC1	MPTP inh 87 | Rh123 counter 36
O=C(Nc1ccccc1)c1nnn(Cc2ccccc2)c1NC(=O)C(F)(F)F	MPTP inh 89 | Rh123 counter 84
CCCCNC(=O)C1c2ccccc2OCC(=O)N1CCc1ccc(OC)c(OC)c1 (configuration not stated)	none (no result: TAG inh)
Cc1ccc(-c2nc3ccc(C)cn3c2Cc2ccccc2C(F)(F)F)cc1	none (no result: TAG inh)
CCN(CC)CCCCN1c2ccccc2Sc2ccccc21	none (no result: TAG inh)
COc1ccc(Nc2ccnc(Nc3ccc(OC)cc3)n2)cc1	MPTP inh 78.2 (no result: TAG inh) | Rh123 counter inactive | MPTP abs DR 10.6 | MPTP cs DR 34.8
CCOC(=O)C(=O)Nc1nc(-c2ccc3c(c2)CCN3C(=O)C2CC2)c(C)s1	none (no result: TAG inh)
CC(C)Cn1c(N)c(C(=O)CSc2ccc3c(c2)OCCO3)c(=O)n(C)c1=O	MPTP inh 99 | Rh123 counter 86
O=S1(=O)c2cccc3cccc(c23)N1Cc1nnc(-c2ccccc2Br)o1	MPTP inh 76 | Rh123 counter 47
O=C(NNC(=O)c1cccc(O)c1)Nc1ccc([N+](=O)[O-])cc1	MPTP inh 56 | Rh123 counter 36
CC(=O)C[C@H](O)CC(=O)[C@H]1OC(=O)CCCCCCCCc2ccccc21	none
COc1ccccc1NC(=O)c1nnn(Cc2ccccc2)c1NC(=O)C(F)(F)F	MPTP inh 74 | Rh123 counter 73
O=C(NCCN1C(=O)S/C(=C/c2cccnc2)C1=O)c1ccc(S(=O)(=O)N2CCCC2)cc1	none
COC1=CC(=O)OC(c2ccc(C#N)cc2)C1 (configuration not stated)	none (no result: NadD block, TAG inh)
O=C(COC(=O)c1ccc([N+](=O)[O-])o1)Nc1ncc(Cl)cc1Cl	none
CCOc1c(OC(C)=O)ccc(/C=C/c2ccc3cccc(OC(C)=O)c3n2)c1[N+](=O)[O-]	none (no result: TAG inh)
N#C/C(=N\Nc1ccc(S(=O)(=O)N2CCCCCC2)cc1)C(N)=S	MPTP inh 96.5 | Rh123 counter 90.8
Cc1ccc(N2C(=O)[C@@H]3[C@H](C2=O)[C@H]2C=CC=NN2[C@@H]3C(=O)Nc2ccc(Cl)cc2)cc1	none
CCC1(O)CCCC2C3CCC4CC(=O)CCC4(C)C3C(=O)CC21C (configuration not stated)	none
Cc1ccc(NS(=O)(=O)c2ccc(Cl)s2)nc1	none
O=c1cc(C(F)(F)F)[nH]c2ccc(C(F)(F)F)cc12	MPTP inh 61 | Rh123 counter 82
COc1cc(C)ccc1OCC(=O)OCC(=O)NCC1CCCCC1	none
O=C(Nc1cccc(S(=O)(=O)Nc2ccc(Cl)cc2)c1)c1cc2c(s1)CCCC2	MPTP inh 97 (no result: TAG inh) | Rh123 counter 83
CC(C)(C)OC(=O)[C@H](Cc1ccccc1)NC(=O)c1nc[nH]c1C(=O)N1CCNCC1	none
Fc1cc(Br)ccc1COc1ccc(-c2nnco2)cc1	none
COC(=O)c1cc(NC(=O)c2cc(-c3ccccc3Cl)oc2C(F)(F)F)ccc1N1CCOCC1	none
COc1ccc(-n2nnnc2C(c2ccccc2OC(F)(F)F)N2CCN(C/C=C/c3ccccc3)CC2)cc1 (configuration not stated)	none (no result: TAG inh)
CC(C)c1ccc(NC(=O)NCc2ccc(F)cc2)cc1	MPTP inh 61 (no result: TAG inh) | Rh123 counter 86
COc1ccc(C(C)(NC(C)=O)c2nc(-c3ccncc3)cs2)cc1 (configuration not stated)	none
Cc1ccc(-n2c(Cl)c(Cl)nc(Cl)c2=O)cc1	MPTP inh 67.2 (no result: TAG inh) | Rh123 counter inactive
N#Cc1cccc(C#N)c1Oc1ccc(S(=O)(=O)Nc2ccccc2)cc1	MPTP inh 54 | Rh123 counter inactive | MPTP abs DR inactive | MPTP cs DR 30
CCCN(C)C1CN(Cc2cn(Cc3ccc(OC)cc3)nn2)S(=O)(=O)C1 (configuration not stated)	none (no result: TAG inh)
Cc1ccc(O)c(NC(=O)c2cc(C)no2)c1	none (no result: TAG inh)
CN(C)CCNC(=O)Nc1ccc(Cl)c(Cl)c1	MPTP inh 71.0 (no result: TAG inh) | Rh123 counter 94.3
CC(=O)c1ccc(OCCCC(=O)Nc2cccc(S(=O)(=O)N3CCCCC3)c2)cc1	none
Cc1ccc(C(=O)NN2C(=O)/C(=C/c3cn(C)c4ccccc34)SC2=S)cc1	none (no result: TAG inh)
O=C(Nc1ccc(Cl)cc1)Nc1ccccc1NS(=O)(=O)c1cccs1	MPTP inh 82.5 (no result: TAG inh) | Rh123 counter 83.4
COC(=O)c1sc(NC(=O)c2cc(-c3ccccc3)nc3ccccc23)c(C#N)c1C	MPTP inh 66.2 | Rh123 counter 69.7
CC(C)(C)C1CCC2(CC1)C(C#N)=C(SCC(=O)NC1CCCCC1)NC(=O)C2C#N (configuration not stated)	MPTP inh 79 (no result: TAG inh) | Rh123 counter 88
CCCC[C@@H](CNC)NC[C@H](NCCCCC1CCCCC1)C(C)C	MPTP inh 90.5 | Rh123 counter inactive | MPTP abs DR 6.76 | MPTP cs DR inactive
O=C(CC1C(=O)NCCN1CC(c1ccccc1)c1ccccc1)NC1CC1 (configuration not stated)	none
COc1ccc(NC(=S)NNC(=S)Nc2cccc(C(F)(F)F)c2)cc1	MPTP inh 69 | Rh123 counter 72
CCn1cc(C(=O)NC2CCCc3c2cnn3-c2cccc(C)c2C)cn1 (configuration not stated)	MPTP inh 87.3 | Rh123 counter 104.2
Cc1ccc2oc(=O)n(Cc3ccccc3)c2c1	none (no result: TAG inh)
Cc1ccc(C(OCC(O)CNC(C)c2ccccc2)c2ccccc2)cc1 (configuration not stated)	MPTP inh 80.4 | Rh123 counter inactive | MPTP abs DR 7.07 | MPTP cs DR 23.2
C[C@H](O)[C@@H]1CN2CCc3c([nH]c4ccc(-c5ccc6c(c5)OCO6)cc34)[C@@H]2C[C@@H]1N(C)C(=O)NC1CCCCC1	none
Cc1ccc(-c2noc(CCC(=O)NC3CCN(Cc4ccccc4)CC3)n2)cc1	MPTP inh 72 | Rh123 counter inactive | MPTP abs DR inactive | MPTP cs DR 34
N#CC1=C2SCN(c3ccc(F)cc3)CN2C(=O)CC1c1cccc(F)c1 (configuration not stated)	none
COC(=O)c1sc(NC(=O)c2ccc([N+](=O)[O-])o2)c(C#N)c1C	MPTP inh 91.7 | Rh123 counter 81.2
Cc1cc(C)c(C(=O)COC(=O)C2CCN(c3ccc(C(F)(F)F)cn3)CC2)c(C)c1	none
COc1ccc(NC(=O)Nc2ccc3c(c2)N(C)C(=O)CS3)cc1Cl	MPTP inh 92.7 | Rh123 counter 67.5
CC1CN(S(=O)(=O)c2ccc(NC(=O)c3cc(-c4ccccc4O)n[nH]3)cc2)CC(C)O1 (configuration not stated)	MPTP inh 79.4 | Rh123 counter 71.5
CN(CC(=O)Nc1ccc(Cl)cc1)c1ccc(S(=O)(=O)N2CCCCC2)cc1[N+](=O)[O-]	MPTP inh 82 (no result: TAG inh) | Rh123 counter 67

Source: PubChem (Sanford-Burnham Center for Chemical Genomics)
